Screening data deposited in PubChem BioAssay by National Center for Advancing Translational Sciences (NCATS).
In the library only some 3.2% were active in any assay of this set; here they are far more common.
p53 reactivation = mutant p53 re-activation in reporter cells | hit rate 0.063% among 320,000 | Potency, µM (doses to about 92.2 µM), inactives show top-dose activity change, positive = activation, usual class: activators | H1299 p53-A138V BP100-luciferase reporter, luminescence, 24 h; further: potency means the concentration at half of the fitted maximal effect; % of control where 0% means no effect; nearly all actives have a fitted effect of over 45% in size
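p53-null H1299 cells stably carrying temperature-sensitive p53-A138V and a BP100-luciferase reporter were pinned with compounds (4-point, 1:5 series) and held 24 hrs at 37 deg C. Luminescence was read 10 min after detection reagent.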
Nrf2 activator = activators of Nrf2 (ARE) signaling | AREc32 ARE-luciferase reporter (MCF7-derived line), luminescence, 24 h | Potency, µM (titrated, usually from 46.1 µM), inactives show at the top dose activation, most hits filed as activators | hit rate 0.31% among 410,000 | AID 624171; further: potency means the concentration at half of the fitted maximal effect; % of control where 0% means no effect; nearly all actives have a fitted effect of over 65% in size
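Each well held 1000 AREc32 cells, which were incubated with compound for 24 hr at 37 deg C after overnight attachment, and ARE reporter activity was quantified by firefly luciferase luminescence.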
A549 tox = kills or reduces viability of A549 cells in Nrf2 counter-screen; A549 ARE-Fluc cells, CellTiter-Fluor viability, 18-24 h; Potency, µM (highest dose often 46 µM), for the others: top-dose activity change, negative = cytotoxicity, most hits filed as inhibitors; AID 504648; hit rate 0.16% among 390,000; further: potency means the concentration at half of the fitted maximal effect; on the % scale 0 is the no-effect control and ±100 the full control effect
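A549 ARE-Fluc cells in 5% FBS OPTI-MEM, 5000 cells/well, rested 2 h then exposed to compounds in concentration-response for 18-24 h at 37 °C. Viability by CellTiter-Fluor fluorescence (Ex 405/Em 525) after 30 min; luciferase luminescence (BugLite, 15 min, RT) read afterwards.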
BRCA1 expr act = BRCA1 expression activation. Potency, µM (titrated, usually from 46.1 µM), for the others: top-dose activation, usual class: activators. hit rate 1.1% among 380,000. AID 624202. MCF7-BRCA1-FFLuc reporter, luminescence, 48 h; response scale: scaled: vehicle 0%, 10 µM genistein 100%; further: potency means the concentration at half of the fitted maximal effect; nearly all actives have a fitted effect of over 80% in size
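Cells: MCF7-BRCA1-FFLuc, 2000/well. Exposure: 48 h, 37 °C, 5% CO2. Read: luminescence, 15 min post-substrate. Controls: genistein 10 microM (maximal activation), DMSO (neutral).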
Nrf2 inh = Nrf2 pathway inhibition; Potency, µM (highest dose often 46 µM), for inactives: at the top dose activity change, negative = inhibition, actives largely listed as inhibitors; AID 504444; A549 ARE-Fluc reporter, luciferase luminescence, 18-24 h; hit rate 2.1% among 360,000; further: potency means the concentration at half of the fitted maximal effect; on the % scale 0 is the no-effect control and ±100 the full control effect; nearly all actives have a fitted effect of over 60% in size
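Nrf2 function is reported as luminescence of an ARE-controlled luciferase in A549 cells. Compounds were tested at several concentrations, and a CellTiter-Fluor read on the same wells flagged cytotoxicity.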
IL2 activator = activates IL-2 in a cell-based reporter assay. IL-2 activation reporter assay, cell-based qHTS; stimulated with anti-CD3/CD4/CD28 beads; in transgenic mouse T cells. activation, % (series mostly up to about 46 µM). hit rate 0.065% among 360,000. AID 652025; in the data active means activation above about 50%; inconclusive means mostly about 30% to 49%; further: 0% is about no effect
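Unstimulated transgenic mouse T cells, 750 per well, received compound and, after 60 minutes, anti-CD3/anti-CD4 bead plus anti-CD28 stimulation. EGFP and DsRed were quantified after 18 hours.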
Numbers without * were called inactive; [ ] = dose if it differs, or a comment. Unless noted, the call rests on the fitted dose curve; in most records, active means well fitted curve in the direction sought with a large enough effect; inconclusive means small, poorly fitted or top-dose-only effect, or another doubt; inactive means no such curve, though single readings can be large; an effect the other way counts as inactive or inconclusive.

For CN(CC(=O)Nc1cccc(F)c1)C(=O)c1cccc(S(=O)(=O)N2CCN(c3ccc(F)cc3)CC2)c1 the results were Nrf2 activator 3%, A549 tox inconclusive, BRCA1 expr act -55%, Nrf2 inh 16µM* and IL2 activator -1.
For Cc1cc(C)cc(NC(=O)CCn2c(=O)c3cccn3c3ccccc32)c1 the results were p53 reactivation -5%, Nrf2 activator 3%, A549 tox -14%, BRCA1 expr act -63%, Nrf2 inh 16µM* and IL2 activator 0.
`CNc1cccc(-c2ccccc2C(C)=O)n1` gave Nrf2 activator 0%[9.22 µM], BRCA1 expr act -10% and IL2 activator 1.
`CCOc1ccc(CCNC(=O)c2c(C)oc3ncn(CC(C)C)c(=O)c23)cc1` gave Nrf2 activator -1%, A549 tox 1%, BRCA1 expr act -14% and Nrf2 inh 5%.
CC(C)CC(=O)Nc1nc2nc(-c3ccccc3)cc(=O)n2[nH]1 was read as Nrf2 activator -1%, A549 tox 6% and Nrf2 inh 24%.
For COc1ccccc1C(=O)NCCn1cc(SCC(=O)Nc2ccccc2F)c2ccccc21 the results were Nrf2 activator 0%, A549 tox -21%, BRCA1 expr act 2% and Nrf2 inh 23µM*.
For CCCCCC(=O)Nc1ccc2ccccc2c1 the results were p53 reactivation inconclusive, Nrf2 activator 2%, A549 tox 10%, BRCA1 expr act 2.8µM*, Nrf2 inh inconclusive and IL2 activator 1.
Screening COc1ccc(-c2nnc(C3CCN(C(=O)c4ccccc4F)CC3)o2)cc1 returned Nrf2 activator 9%, A549 tox 0% and Nrf2 inh -13%.
O=[N+]([O-])c1c(NCCO)cc(N2CCC3(CC2)OCCO3)c2nonc12 was read as p53 reactivation -6%, Nrf2 activator 0%, A549 tox 9.2µM*, BRCA1 expr act 3%, Nrf2 inh -18% and IL2 activator -3.
Screening Cc1ccc(CNC(=O)C(=O)NCC2OCCN2S(=O)(=O)c2ccc(C)cc2)cc1 (centres undefined) returned p53 reactivation 5%, Nrf2 activator -1%, A549 tox 12%, BRCA1 expr act -26%, Nrf2 inh -12% and IL2 activator -1.
`Cc1noc(/C=C/Nc2ccc(F)cc2F)c1[N+](=O)[O-]` gave p53 reactivation inconclusive, Nrf2 activator 2.8µM*, A549 tox -21%, BRCA1 expr act 92%, Nrf2 inh 5% and IL2 activator 0.
For Cn1ccc2cc(S(=O)(=O)N3CCC(C(=O)NCCc4ccccc4)CC3)ccc21 the results were Nrf2 activator 1% and A549 tox 0%.
Screening Cc1cccc(N2CCN(S(=O)(=O)c3ccc4c(c3)NC(=O)CO4)CC2)c1C returned p53 reactivation -6%, Nrf2 activator 0%, A549 tox 0%, BRCA1 expr act -33%, Nrf2 inh -8% and IL2 activator -4.
c1coc(CNc2nc3nonc3nc2NCc2ccco2)c1 was read as p53 reactivation 16%, Nrf2 activator 26%, A549 tox -18%, BRCA1 expr act -49%, Nrf2 inh 7.3µM* and IL2 activator -1.
Screening COc1ccc(S(=O)(=O)NCc2ccncc2)cc1NC(=O)c1ccccc1 returned p53 reactivation -7%, Nrf2 activator 3%, A549 tox -7%, BRCA1 expr act -48%, Nrf2 inh 6.5µM* and IL2 activator -3.
Screening CCCCN1C(=O)/C(=C2/Sc3ccc(OC)cc3N2CC)SC1=S returned p53 reactivation inconclusive, Nrf2 activator 5%, A549 tox -1%, BRCA1 expr act 0%, Nrf2 inh -5% and IL2 activator 118*.
For COc1ccc(C)cc1NC(=O)CSc1nc(=O)n(Cc2ccncc2)c2c1CCC2 the results were Nrf2 activator 11%, A549 tox 0% and BRCA1 expr act 0%.
For Cc1ccc(C(=O)n2cnnc2N)cc1 the results were p53 reactivation -2%, Nrf2 activator -2%, A549 tox 0%, BRCA1 expr act 4%, Nrf2 inh 8.2µM* and IL2 activator 0.
`O=C(N/N=C\c1ccc2c(c1)OCO2)c1ccco1` gave p53 reactivation inconclusive, Nrf2 activator 0%, A549 tox -3%, BRCA1 expr act 3.2µM*, Nrf2 inh inconclusive and IL2 activator -3.
`Cc1ccc(-c2ccc(SCC(=O)NCC3CCCO3)nn2)cc1` (centres undefined) gave p53 reactivation 18%, Nrf2 activator 3%, A549 tox inconclusive, BRCA1 expr act 61%, Nrf2 inh 3% and IL2 activator 0.
`Cc1ccc2cc(NC(=O)c3ccccc3C)ccc2n1` gave p53 reactivation inconclusive, Nrf2 activator 0%, A549 tox 0%, BRCA1 expr act 7.1µM*, Nrf2 inh 6% and IL2 activator 1.
`CCCCc1c(O)nc2sc3cc(OC)ccc3n2c1=O` gave p53 reactivation 20%, Nrf2 activator 4%, A549 tox -5%, BRCA1 expr act 11µM* and IL2 activator -1.
`CCOc1ccc(-c2nnc(-c3cccs3)o2)cc1` gave p53 reactivation 22%, Nrf2 activator -1%, A549 tox 4%, BRCA1 expr act -4%, Nrf2 inh inconclusive and IL2 activator 2.
For COc1ccc(CCNC(=O)c2ccc(-c3cccc([N+](=O)[O-])c3)o2)cc1OC the results were p53 reactivation -7%, Nrf2 activator 1%, A549 tox -1%, BRCA1 expr act -35%, Nrf2 inh inconclusive and IL2 activator -1.
`O=c1[nH]ncc(N/N=C\c2cccs2)c1Cl` gave p53 reactivation -4%, Nrf2 activator 4.5µM*, A549 tox 1%, BRCA1 expr act -25%, Nrf2 inh -8% and IL2 activator -2.
Cc1c(C(=S)Nc2ccccc2)cnn1-c1ccccc1 was read as p53 reactivation 8%, Nrf2 activator 2%, A549 tox -7%, BRCA1 expr act 7.9µM*, Nrf2 inh inconclusive and IL2 activator -4.
